# From PubChem
# ALR H2O2 inh – inhibitors of human sulfhydryl oxidase ALR | P55789 | purified ALR, DTT oxidation, H2O2 HRP-luminol luminescence | inhibition, % (concentration not given with the values) | 3.8% of 290,000 active | AID 485317;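 active = mean replicate inhibition above about 79%, with every replicate also reaching it, limit read from the data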
# PglD DTNB – PglD (C. jejuni) enzyme inhibition; purified PglD enzyme, DTNB colorimetric CoA detection; inhibition, % at 12.5 µM; 0.098% of 360,000 active; AID 602405; in the data active = inhibition above about 16%, passing the limit was not always enough
# ARNT TACC3 PPI – disruptors of human ARNT/TACC3 interaction | 0.66% of 390,000 active | inhibition, % at 9.99 µM | AlphaScreen His-ARNT PAS-B/GST-TACC3 binding, luminescence; TACC3 fragment carries E629A point mutation | Q9Y6A5;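 active = mean inhibition of replicates at least 50% and at least half of replicates each reaching 50%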;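 also: 0% = complete ARNT plus TACC3 wells and 100% = ARNT alone without TACC3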
# ERp5 inh – inhibitors of human ERp5. ERp5 insulin aggregation, absorbance 650 nm, 90 min. inhibition, % at 9.99 µM. AID 651711. Q15084. 0.05% of 350,000 active;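 active = mean replicate inhibition above about 25%, with every replicate also reaching it, limit read from the data, passing the limit was not always enough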
# CendR NRP1 mod – NRP-1/CendR interaction modulation | AID 602438 | 0.85% of 360,000 active | FAM-RPARPAR peptide binding to NRP-1, fluorescence polarization | inhibition, % at 25 µM;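 active = inhibition or corrected inhibition above about 18%, plus a signal ratio from 0.5 to 1.5, limit read from the data, passing the limit was not always enough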
# Target sequence (O14786 whole entry, looked up): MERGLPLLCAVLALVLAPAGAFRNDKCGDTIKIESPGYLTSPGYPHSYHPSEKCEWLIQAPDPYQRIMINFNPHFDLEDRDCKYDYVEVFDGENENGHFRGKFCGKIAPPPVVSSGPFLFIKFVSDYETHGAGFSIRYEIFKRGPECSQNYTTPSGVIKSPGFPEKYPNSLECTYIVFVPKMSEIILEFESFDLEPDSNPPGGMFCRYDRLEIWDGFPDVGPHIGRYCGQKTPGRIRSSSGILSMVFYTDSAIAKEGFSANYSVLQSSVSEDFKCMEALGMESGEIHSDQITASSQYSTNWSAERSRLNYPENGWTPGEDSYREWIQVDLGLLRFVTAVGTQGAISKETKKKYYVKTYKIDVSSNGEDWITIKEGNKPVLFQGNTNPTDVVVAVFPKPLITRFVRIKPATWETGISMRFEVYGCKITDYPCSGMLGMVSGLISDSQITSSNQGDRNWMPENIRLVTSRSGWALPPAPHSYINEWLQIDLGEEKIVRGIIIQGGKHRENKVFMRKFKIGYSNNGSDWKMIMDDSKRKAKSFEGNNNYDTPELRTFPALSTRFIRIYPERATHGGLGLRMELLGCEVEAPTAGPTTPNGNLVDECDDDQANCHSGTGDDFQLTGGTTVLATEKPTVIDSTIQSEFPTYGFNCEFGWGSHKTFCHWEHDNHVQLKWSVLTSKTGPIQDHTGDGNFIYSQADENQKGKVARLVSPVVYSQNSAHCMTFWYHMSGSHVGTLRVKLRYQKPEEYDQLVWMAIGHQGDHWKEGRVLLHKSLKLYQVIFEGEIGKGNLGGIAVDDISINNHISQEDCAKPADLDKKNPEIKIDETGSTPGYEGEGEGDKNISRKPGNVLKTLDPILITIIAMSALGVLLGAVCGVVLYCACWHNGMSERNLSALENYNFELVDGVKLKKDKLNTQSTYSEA
# PDI turbidity – inhibitors of human protein disulfide isomerase; PDI insulin aggregation turbidity, A650, 90 min; inhibition, % at 10 µM; 0.052% of 350,000 active;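 active = mean inhibition across replicates of 30% or more, whatever share of single replicates reach that level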
# Active calls of the source: *; ? = inconclusive; nt = not tested or not shown. Only a selection was taken, and hits are over-represented in it overall.
SMILES,ALR H2O2 inh,PglD DTNB,ARNT TACC3 PPI,ERp5 inh,CendR NRP1 mod,PDI turbidity
COc1ccc(NC(=O)N(C)C[C@@H]2Oc3ccc(NS(=O)(=O)c4ccc(Cl)cc4)cc3C(=O)N([C@H](C)CO)C[C@H]2C)cc1,nt,3,-1,-3,nt,nt
Cc1cc(Nc2ccc(Cl)cc2)n2ncnc2n1,-5,-11,-3,1,1,3
O=C(C1CCCC1)N1CCCCN2[C@@H](CO)[C@H](c3ccc(C#CC4CC4)cc3)[C@@H]2C1,nt,-35,1,-5,nt,nt
COc1ccc(N2CCN(C(CNS(C)(=O)=O)c3ccco3)CC2)cc1 (stereo unspecified),92*,-3,nt,1,-3,13
Nc1ncc(-c2ccccc2)c(-c2ccc(O)cc2O)n1,98*,6,33,1,-1,5
CC(=O)Nc1ccc(SCC(=O)c2cc(C)n(C)c2C)cc1,99*,nt,-1,nt,15,6
Cc1ccc(C)c(N)c1,-9,5,nt,-4,-7,nt
COc1ccc2c(N)c(C(=O)NN)[nH]c2c1,1,-2,20,nt,2,0
CCn1c(C)nc2cc(C(=O)N/N=C/c3ccc(O)cc3)ccc21,99*,nt,10,-1,-4,-3
CCC(=O)NC(=S)NNC(=O)c1ccc(OC)cc1,59,2,68*,nt,6,1
Cc1noc(NS(=O)(=O)c2ccc(NC(=O)c3cnc4n(c3=O)CCS4)cc2)c1C,99*,nt,-5,nt,-15,-7
CO[C@H]1CN(C)C(=O)c2ccc(NC(=O)C3CCC3)cc2OC[C@@H](C)N(C(=O)NC(C)C)C[C@@H]1C,nt,0,-3,-1,nt,nt
CC1(C)CC(NC(=O)N2c3ccccc3Sc3ccccc32)CC(C)(C)N1,99*,nt,-2,1,-2,0
O=C(NCc1cccnc1)c1ccc(N2CCOCC2)c([N+](=O)[O-])c1,-4,nt,-11,4,14,10
CC(C)CN(C[C@@H]1[C@@H](c2ccccc2)[C@H](CO)N1C(=O)C1CCC1)C(=O)C1CC1,nt,6,-1,-3,nt,nt
C=CCn1c(N)c(C(=O)NCc2cccnc2)sc1=S,98*,0,26,nt,-12,7
COc1ccccc1CNC(=O)C[C@@H]1CC[C@H]2[C@@H](COC[C@@H](O)CN2C(=O)Nc2ccccc2)O1,nt,0,5,-1,nt,nt
COc1cccc(/C=N/N2C(=O)NC3(CCCCC3)C2=O)c1O,84*,1,19,nt,2,17
C/C(=N/NC(=O)c1ccccn1)c1ccc(O)cc1,99*,-9,15,-2,0,2
CC(C)NC(=O)Nc1cccc2c1O[C@@H](CN(C)C(=O)Nc1cccc3ccccc13)[C@@H](C)CN([C@H](C)CO)C2=O,nt,2,3,-3,nt,nt
Cc1cc(=O)[nH]c(SCC(=O)Nc2nc(-c3ccccc3)cs2)n1,99*,-7,-2,nt,-14,3
CC(C)NC(=O)N1C[C@H]2[C@@H](c3ccccc31)[C@H](CO)N2C(=O)c1ccncc1,nt,-1,-3,-4,nt,nt
Cc1ccc(C(=O)Nc2nnc(C3CCCCC3)s2)o1,49,-3,-3,nt,2,-18
Cc1nc(Sc2nnnn2C)c2c3c(sc2n1)CCC3,94*,0,-1,nt,5,-15
C[C@H](CO)N1C[C@H](C)[C@H](CN(C)S(=O)(=O)c2ccc(Oc3ccccc3)nc2)OCc2cn(nn2)CCCC1=O,nt,nt,nt,6,nt,nt
SMILES,ALR H2O2 inh,PglD DTNB,ARNT TACC3 PPI,ERp5 inh,CendR NRP1 mod,PDI turbidity
Cc1ccccc1S(=O)(=O)N1C[C@H](O)COC[C@@H]2O[C@H](CC(=O)N3CCC(Cc4ccccc4)CC3)CC[C@H]21,nt,-4,5,-9,nt,nt
COC(=O)C1=NN(N=O)C2(CC(=O)N(c3cc(C)cc(C)c3)C2=O)C1 (stereo unspecified),85*,-3,19,nt,-16,3
COc1ccc(N(C(=O)c2ccncc2)S(=O)(=O)c2cccc([N+](=O)[O-])c2)cc1,6,0,-2,-8,19*,-2
Oc1cccc2ccc(Nc3ccccn3)nc12,?,5,64*,nt,-16,15
c1ccc(CCn2nnnc2CN2CCc3ccccc32)cc1,99*,4,5,nt,-6,0
C[C@@H]1CCCCO[C@H](CN(C)C(=O)C2CCCCC2)[C@@H](C)CN([C@@H](C)CO)C(=O)c2cc(NC(=O)Nc3cccc4ccccc34)ccc2O1,nt,-3,19,9,nt,nt
COc1ccc(Nc2c(-c3ccc(C)cc3)nc3cnccn23)cc1,99*,nt,2,-5,-11,3
C[C@@H](NC(=O)C[C@H]1CC[C@H]2[C@@H](COC[C@H](O)CN2C(=O)Nc2cc(Cl)cc(Cl)c2)O1)c1ccccc1,nt,0,16,-16,nt,nt
CC(=O)c1ccc(S(=O)(=O)N2CCN(CC(=O)Nc3ccccc3C(=O)NC3CC3)CC2)cc1,nt,6,-2,3,17*,-7
O=c1c2ccccc2nc(COc2ccccc2)n1/N=C/c1ccc(O)cc1O,77*,nt,8,-1,-4,2
CCCCCCSc1nnc(-c2cnn(-c3ccccc3)c2-n2cccc2)n1C,-4,-5,1,nt,12,-1
Cc1ccc(NC(=S)Nc2cccc3ccccc23)cc1,-24,7,16,0,28*,-2
CCCC1CC(CSC(=N)N)OC1=O (stereo unspecified),3,-2,-9,nt,27*,-10
COc1ccc(S(=O)(=O)Nc2cc(SCC(=O)O)c(O)c3ccccc23)cc1,56,5,61*,1,6,3
COc1cccc(C(=O)N2CCN=C2SC)c1,4,nt,0,7,-8,-10
CCc1c(C)c2cc(Cl)c(O)c(CN3CCCCC3)c2oc1=O,98*,-11,2,nt,6,-3
CC(C)C#Cc1ccc([C@H]2[C@@H](C#N)N(C(=O)c3cccc(F)c3)[C@@H]2CO)cc1,nt,-2,-2,2,nt,nt
Cc1sc2nc(CN3CCCCC3)nc(Cl)c2c1C,98*,nt,0,-5,8,-2
O=C(COC(=O)c1ccc([N+](=O)[O-])o1)NC1CCS(=O)(=O)C1 (stereo unspecified),nt,nt,31*,0,-34,2
CC(=O)N1[C@H](CO)[C@@H]2c3ccccc3N(C(=O)c3ccccc3)C[C@@H]21,nt,0,2,nt,nt,nt
